Data taken from PubChem BioAssay.

Assay: probe aDKK1 binding to arrayed compounds – biochemical, biotinylated probe, 635/667 nm fluorescence, primary screen (AID 1099);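 further: score merges 667nm spot fluorescence with signal to noise across triplicate slides; reference of the scale not given here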
Settings: small-molecule microarray, higher = more signal

Compound | composite z-score
C=CCN1C(=O)[C@@]2(Cc3ccccc3)N=C(c3ccc(OCCCO)cc3)O[C@H]2c2ccccc21 | 1.07
CC(=O)Nc1ccc([C@H]2[C@H](C)CC[C@H]3C(=O)N4[C@@H](CC[C@@H](C)[C@@H]4c4ccc(NC(C)=O)cc4)C(=O)N32)cc1 | 0.368
COc1cc2c(cc1OC)CN(C(=O)[C@@H]1[C@H]3C(=O)O[C@H](c4ccccc4)[C@H](c4ccccc4)N3[C@H](c3ccccc3OCCO)[C@@]13C(=O)Nc1ccccc13)CC2 | -0.682
CCOC(=O)C[C@H]1[C@H](OC(=O)Cc2ccc3c(c2)OCO3)[C@@H](NC(=O)c2ccc3ccccc3c2)c2cc(OCCCO)ccc2N1C(=O)Cc1ccc(OC)cc1 | 0.19
CO[C@@H]1COC(=O)[C@H](C)NC(=O)CC=C[C@@H](C)[C@H](OC)COC(=O)[C@H](C)NC(=O)CC=C[C@H]1C | -0.58
CO[C@H]1COC(=O)CC=C[C@H](C)COC(=O)[C@@H](OCc2ccccc2)C=C[C@@H]1C | -1.12
CCCC[C@@H]1C[C@H]1[C@@H](NC(=O)c1ccccc1)c1ccccc1C(F)(F)F | 0.526
CO[C@@H]1COC(=O)[C@H](C)NC(=O)CC=C[C@@H](C)[C@H](NS(=O)(=O)c2ccc(C)cc2)COC(=O)CC=C[C@@H]1C | -0.435
CC(=O)NCCCC[C@@H]1NC(=O)[C@H]2C[C@@H](C(=O)NCCCCCCN(C)C)[C@@H](c3cccc(OCCO)c3)N2C1=O | 0.822
NC(=O)NCC#Cc1ccc2c(c1)[C@]1(C(=O)N2)[C@H](c2ccccc2OCCO)N2[C@H](c3ccccc3)[C@H](c3ccccc3)OC(=O)[C@H]2[C@@H]1C(=O)N1CCN(c2ncccn2)CC1 | 0.0815
C[C@]1(C(=O)NCc2ccccc2)c2ccccc2C(=O)N(Cc2cc(C(F)(F)F)cc(C(F)(F)F)c2)[C@H]1c1ccc(CO)cc1 | 0.698
C=C(COC)/C(=C/C[C@@H](OC(C)=O)c1cccc(OCCO)c1)c1cc(C(=O)OC)ccc1OC | 0.258
COC(=O)[C@H]1[C@@H]2COc3ccccc3[C@H]2N[C@H]1C(=O)OC | -0.0995
CCc1cccc(NC(=O)O[C@H]2[C@H](OC(=O)Nc3ccccc3)[C@@H](OC(=O)Nc3ccccc3)[C@@H](OC)O[C@@H]2CO)c1 | 0.169
C=CCN1C(=O)[C@]2(O[C@H](CCn3cc(CCO)nn3)[C@@H]([Si](C)(C)c3ccc(OC)cc3)[C@@H]2C)c2cc(NC(=O)c3ccc(OC)cc3)ccc21 | 0.717
C=C(COC)/C(=C/C[C@H](OC(C)=O)c1ccc(OCCO)cc1)c1cnc2ccccc2c1 | 0.231
[N-]=[N+]=NCc1ccccc1C[C@]1(C(=O)N2CCCCC2)N=C(c2ccc(OCCCO)cc2)O[C@H]1c1ccccc1CN=[N+]=[N-] | 0.518
CO[C@H]1O[C@H](CO)[C@@H](OC(=O)Nc2ccccc2)[C@H](OC(=O)Nc2ccc3c(c2)OCO3)[C@@H]1OC(=O)Nc1ccc2c(c1)OCO2 | 0.355
CCOC(=O)C1=C[C@@H](c2ccccc2)N(S(=O)(=O)c2ccc(C)cc2)[C@H]1c1ccc(F)cc1 | 0.362
CCCC=C(CCC)[C@@H](NC(=O)c1ccc(C(F)(F)F)cc1)c1ccccc1 | 0.559
COC(=O)C[C@H]1O[C@]2(C(=O)N(Cc3ccccc3)c3ccc(I)cc32)[C@@H](C)[C@@H]1[Si](C)(C)c1ccc(OC)cc1 | 0.19
CCC(=O)[C@]12O[C@@]3([C@@H]4C(=O)OCC[C@@H]41)N(CC)C(C)=C(C(=O)OC)[C@@H](c1ccccc1)N3C2=O | -0.41
COCCOC(=O)N1C(=O)[C@@]2(c3cc(C#CC4=CCCCC4)ccc31)[C@H](c1ccc(O)cc1)N1[C@H](c3ccccc3)[C@H](c3ccccc3)OC(=O)[C@H]1[C@@H]2C(=O)N1CCCCCCC1 | 0.854
O=C(CS)NCCCCCNC(=O)[C@H]1C[C@H]2C(=O)N3CCC[C@H]3C(=O)N2[C@H]1c1ccc(O)cc1 | -0.18
CSCC[C@@H]1NC(=O)CC=C[C@@H](C)COC(=O)[C@H](CCSC)NC(=O)CC=C[C@@H](C)COC1=O | -0.396
COCCOC(=O)N1C(=O)[C@@]2(c3cc(C#CCNC(N)=O)ccc31)[C@H](C(=O)N1CCCCCCC1)[C@H]1C(=O)O[C@H](c3ccccc3)[C@H](c3ccccc3)N1[C@@H]2c1ccccc1OCCO | 1.46
O=C1O[C@H](c2ccccc2)[C@H](c2ccccc2)N2[C@H]1[C@@H](C(=O)Nc1nc3ccccc3s1)[C@]1(C(=O)Nc3ccc(C#CC4(O)CCCCCC4)cc31)[C@H]2c1ccc(O)cc1 | 0.0991
